# Compound activity as filed in PubChem.
# This is a sample that favours compounds with a hit; in the whole collection about 6.9% have one here.
# JMJD2A Tudor inh: qHTS Assay for Inhibitors of JMJD2A-Tudor Domain; AlphaScreen JMJD2A-Tudor / H3K4me3 peptide binding; Potency, µM (top dose mostly 114 µM), for the others: top-dose activity change, negative = inhibition, hits mostly inhibitors; actives 4.4% (n = 390,000); also: % is scaled to controls: 0 for no effect and ±100 for the full control effect; nearly all actives have a fitted effect of over 50% in size
# HP1b chromo inh: HTS for Inhibitors of HP1-beta Chromodomain Interactions with Methylated Histone Tails; actives 0.56% (n = 390,000); Potency, µM (series often up to 114 µM), inactives show at the highest dose activity change, negative = inhibition, hits mostly inhibitors; AID 540317, 2011; AlphaScreen HP1-beta / biotin-H3K9me3 peptide binding; Chromobox protein homolog 1 (Homo sapiens), P83916; also: nearly all actives have a fitted effect of over 70% in size
# Target sequence (P83916 whole entry, looked up): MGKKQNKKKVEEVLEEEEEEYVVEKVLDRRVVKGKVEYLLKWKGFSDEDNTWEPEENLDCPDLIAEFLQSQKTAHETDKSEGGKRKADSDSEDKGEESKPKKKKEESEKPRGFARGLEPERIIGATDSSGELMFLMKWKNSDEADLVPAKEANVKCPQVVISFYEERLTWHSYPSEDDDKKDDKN
#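 Compound inhibition of the preformed complex between 50 nM HP1-beta and 50 nM biotinylated H3K9me3 peptide was read by AlphaScreen. Buffer was PBS pH 7.4 with 0.01% Tween-20. Incubations ran 30 min at room temperature, with 10 ug/mL donor/acceptor beads.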
# L3MBTL1 inh: qHTS Assay for the Inhibitors of L3MBTL1; Lethal(3)malignant brain tumor-like protein 1 (Homo sapiens), Q9Y468; AlphaScreen L3MBTL1–H3K9me1 peptide binding; Potency, µM (doses to about 57.1 µM), inactives show top-dose activity, negative = inhibition, actives largely listed as inhibitors; actives 0.66% (n = 230,000); also: % is scaled to controls: 0 for no effect and ±100 for the full control effect; nearly all actives have a fitted effect of over 60% in size
#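 AlphaScreen assay: L3MBTL1 (50 nM final) was preincubated 30 min at room temperature with biotinylated H3(1-15)K9me1 peptide (75 nM final), then 30 min with library compounds; streptavidin donor and nickel chelate acceptor beads (10 ug/mL final) added, 30 min dark.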
# VDR inh: Inhibitors of the vitamin D receptor (VDR): qHTS | actives 0.93% (n = 400,000) | VDR-SRC2-3 peptide fluorescence polarization, 2 h | Potency, µM, inactives show max response, negative = inhibition, most hits filed as inhibitors | Vitamin D3 receptor (Homo sapiens), P11473 | AID 504847, 2011; also: % is scaled to controls: 0 for no effect and ±100 for the full control effect
# Target sequence (P11473 whole entry, looked up): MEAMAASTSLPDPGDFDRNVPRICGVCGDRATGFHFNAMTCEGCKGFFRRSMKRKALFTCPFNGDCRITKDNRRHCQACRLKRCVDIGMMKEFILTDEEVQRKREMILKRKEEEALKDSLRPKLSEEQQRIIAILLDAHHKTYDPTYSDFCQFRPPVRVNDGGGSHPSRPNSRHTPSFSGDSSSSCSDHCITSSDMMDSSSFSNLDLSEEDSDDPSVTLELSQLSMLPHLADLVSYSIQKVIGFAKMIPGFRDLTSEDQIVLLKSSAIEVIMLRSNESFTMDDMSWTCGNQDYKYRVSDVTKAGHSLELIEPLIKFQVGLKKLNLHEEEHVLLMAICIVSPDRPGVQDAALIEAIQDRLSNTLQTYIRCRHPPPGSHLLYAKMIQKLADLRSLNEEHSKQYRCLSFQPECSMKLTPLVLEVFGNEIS
#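 Signal is fluorescence polarization, reporting how far test compounds block the interaction of VDR with the SRC2-3 coregulator peptide after a 2 h room-temperature incubation.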
# BAZ2B block: qHTS Assay for Inhibitors of BAZ2B; AlphaScreen BAZ2B-H3K14Ac peptide displacement; Potency, µM (series often up to 114 µM), without a hit: at the top dose activity change, negative = inhibition, most hits filed as inhibitors; actives 4.4% (n = 360,000); AID 504333, 2011; also: % is scaled to controls: 0 for no effect and ±100 for the full control effect; nearly all actives have a fitted effect of over 60% in size
#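 Inhibition is scored as reduced AlphaScreen emission. The BAZ2B/b-H3(5-23)K14Ac complex (50 nM each) in PBS pH 7.4, 0.01% Tween-20 meets compound (up to 110 uM) for 30 min at RT before bead addition.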
# PLK1 PBD inh: qHTS for Inhibitors of PLK1-PDB (polo-like kinase 1 - polo-box domain): Primary Screen. Serine/threonine-protein kinase PLK1 (Homo sapiens), P53350. Plk1 PBD binding of FITC phosphopeptide, fluorescence polarization. Potency, µM, inactives show max response, negative = inhibition, hits mostly inhibitors. actives 2.8% (n = 360,000); also: series mostly up to about 57 µM; % is scaled to controls: 0 for no effect and ±100 for the full control effect; nearly all actives have a fitted effect of over 65% in size
# * hit, by the source's call; u = inconclusive; x = no result given; [ ] = remark or other dose. Calls follow the shape of the dose curve; as a rule, active = well fitted curve in the direction sought with a large enough effect; inconclusive = small, poorly fitted or top-dose-only effect, or another doubt; inactive = no such curve, though single readings can be large; an effect the other way counts as inactive or inconclusive. Potency is read from the fitted curve at half-maximal effect.
SMILES,JMJD2A Tudor inh,HP1b chromo inh,L3MBTL1 inh,VDR inh,BAZ2B block,PLK1 PBD inh
Cc1cc(NC(=O)c2cc(-c3ccc(F)cc3)on2)nn1Cc1ccc(Cl)cc1,-9%,29%,x,-22%,2%,x
O=S1(=O)c2ccc(Br)cc2OC(COCc2ccccc2)CN1Cc1ccccc1 (stereo not drawn),-34%,34%,21%,u,x,24µM*
CCC(=O)OCC(=O)C1(OC(=O)CC)C(C)CC2C3C(Cl)CC4=CC(=O)C=C[C@@]4(C)C3C(O)C[C@@]21C (stereo partly drawn),x,x,x,1%,x,x
COc1cccc(CN(C(=O)c2cccs2)C2CCS(=O)(=O)C2)c1 (stereo not drawn),56µM*,10%,x,-11%,-14%,-18%
CCOc1ccc(N2C(=O)/C(=C/c3cccs3)N(C)C2=S)cc1,-7%,32%,1%,-5%,-24%,-2%
COc1ccccc1CNC(=O)CC(NS(=O)(=O)c1ccc(C)cc1)c1ccco1 (stereo not drawn),u,-6%,9%,u,4%,27µM*
COc1ccc(C2C3=C(CC(C)(C)CC3=O)Nc3c2c(=O)n(C)c(=O)n3C)cc1OC (stereo not drawn),u,-13%,2%,u,-20%,12µM*
Oc1ccc(Br)cc1/C=N/N1CCN(Cc2cccc3ccccc23)CC1,u,-2%,-3%,-1%,-39%,-2%
C=Cc1nc(Nc2cc(F)cc(F)c2)nc(NC2CCCC2)n1,-15%,x,x,x,x,x
N=c1c2c(ncn1Cc1ccco1)Oc1c(ccc3ccccc13)C2c1ccccc1 (stereo not drawn),u,u,-3%,15%,50µM*,-2%
Cc1ccc2nc(-c3ccco3)c(Nc3ccc4c(c3)OCCO4)n2c1,-10%,41%,x,-10%,-13%,x
CC(OC(=O)CN1C(=O)NC2(CCCC2)C1=O)C(=O)c1ccccc1 (stereo not drawn),-6%,35%,6%,4%,-1%,-1%
CC1=NN(C(=O)c2ccccc2F)C(O)(c2ccc(Cl)cc2)C1 (stereo not drawn),-33%,25%,-15%,15%,50µM*,-8%
CN(CC(=O)Nc1cccc(F)c1)C(=O)CSc1ccccc1F,-24%,2%,x,0%,-31%,24µM*
CC(=O)C1=C(O)C(=O)N(c2ccc(O)cc2)C1c1ccccc1Cl (stereo not drawn),-11%,u,-3%,-14%,-14%,-7%
Cc1cccc(-c2cc(C(=O)O)c3c(-c4ccc(F)cc4)[nH]nc3n2)c1,-25%,0%,x,6%,u,x
c1ccc(Nc2c(-c3ccco3)nc3ccccn23)cc1,-34%,-19%,-4%,0%,50µM*,-2%
COc1cc(/C=C2\N=C(C)OC2=O)cc(Cl)c1OC(C)=O,-1%,11%,x,u,1%,-22%
OC(c1ccccc1)c1nc2ccccc2s1 (stereo not drawn),-21%[11.4 µM],-15%,-2%,-8%,-1%,12µM*
CCC1Sc2ccc(S(=O)(=O)CCC(=O)Nc3cccc(Br)c3)cc2NC1=O (stereo not drawn),25µM*,u,x,-28%,u,12µM*
O=C(NC(=S)NNC(=O)c1cc2ccccc2cc1O)c1ccco1,45µM*,1%,u,u,7%,-18%
CC(=O)Nc1ccc2c(c1)C(=Nc1cccc(C)c1)c1ccccc1-2,32µM*,u,x,-5%,x,-3%
O=C(N/N=C/c1ccccn1)c1cc([N+](=O)[O-])cc([N+](=O)[O-])c1,56µM*,20%,x,-14%,50µM*,-5%
Cc1ccc(N(CC(=O)NC(C)C)C(=O)CCC(=O)Nc2nccs2)c(C)c1,-7%,49%,x,-8%,2%,-7%
O=C(NCCCn1ccnc1)C1CC(c2ccccc2Cl)=NO1 (stereo not drawn),-11%,27%,x,-6%,-26%,-4%
SMILES,JMJD2A Tudor inh,HP1b chromo inh,L3MBTL1 inh,VDR inh,BAZ2B block,PLK1 PBD inh
CCCCOc1ccc(/C=C/C(=O)OCC(=O)NC2CCS(=O)(=O)C2)cc1OCC (stereo not drawn),-5%,21%,-1%,7%,0%,-5%
CN1CCN(C2=C(Cl)C(=O)N(c3ccc(Cl)cc3)C2=O)CC1,40µM*,26%,-7%,-2%,x,-26%
CCCCCOc1ccc(CN2CCOCC2)cc1Cl,-24%,63%,x,-13%,-1%,-8%
CCOc1ccccc1C(=O)N(Cc1ccc(C)o1)C1CCS(=O)(=O)C1 (stereo not drawn),u,-11%,x,u,-15%[57.1 µM],19µM*
COc1nnc(-c2ccc(N3CCCCC3)c(N)c2)c2ccccc12,u,-19%,x,-1%,x,0%
C=CCC(C)(NCc1ccccc1)c1ccccc1 (stereo not drawn),u,28%,11%,u,9%,21µM*
CC1=C(C(=O)c2ccccc2)C(c2ccc(OC(F)F)cc2)NC(=S)N1 (stereo not drawn),u,u,-29%,u,u,24µM*
Cc1ccc(-c2nc3cnccn3c2Nc2ccc(C(C)C)cc2)o1,45µM*,u,x,u,x,x
CCOC(=O)N1CCN(C(=O)CCCn2c(=S)[nH]c3ccc(Br)cc3c2=O)CC1,-13%,24%,x,-4%,-9%,-9%
Cc1ccc2c(=O)cc(C(=O)N(Cc3ccc(C(C)(C)C)cc3)C3CCS(=O)(=O)C3)oc2c1 (stereo not drawn),-20%,52%,x,-6%,-27%,x
CC(C)C[C@@H](CN)NC(=O)c1nc[nH]c1C(=O)N[C@@H](Cc1c[nH]c2ccccc12)C(=O)CNC[C@H](C)NC(=O)c1nc[nH]c1C(=O)N[C@@H](C)C(=O)O,56µM*,14%,x,-10%,x,u
